CHX counter: affects cycloheximide protein synthesis inhibition readout, counter-screen. AID 2314. max response, %. actives 12% (n = 300,000). cell reporter, cycloheximide protein synthesis inhibition counterscreen; in the data active = max response mostly above about 13%, no sharp cut-off; inactive = mostly below about 14%; note: read at 38.3 µM for the half of the compounds with a filed dose; 0% is about no effect
Pf growth 48h: inhibits P. falciparum growth in the first generation, 48 h; P. falciparum luciferase growth in erythrocytes, 48 h; Potency, µM (highest dose often 28.7 µM), for the others: at the highest dose activity change, negative = inhibition, usual class: inhibitors; actives 5.9% (n = 310,000); note: potency is the fitted concentration of half-maximal effect; % is set by controls: 0 for no effect and ±100 for the full control effect
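In quantitative HTS format, infected erythrocytes bearing luciferase-reporter parasites were treated for a single generation at 37 C. Luminescence after adding detection reagent served as the growth measure.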
SARS PLpro yeast: inhibitors of SARS-CoV papain-like protease in yeast; S. cerevisiae expressing SARS-CoV PLpro, growth rescue; Potency, µM (top dose mostly 32.9 µM), for the others: top-dose activity, positive = growth rescue, most hits filed as activators; actives 0.19% (n = 330,000); calls by dose curve; note: potency is the fitted concentration of half-maximal effect; 0% is about no effect; nearly all actives have a fitted effect of over 55% in size
AMA1 RON2 block: disrupts binding of P. falciparum AMA1 to RON2; AlphaScreen AMA1-biotinylated RON2 peptide binding; Potency, µM (top dose mostly 58.2 µM), for inactives: at the highest dose activity change, negative = inhibition, most hits filed as inhibitors; actives 0.2% (n = 360,000);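 note: potency is the fitted concentration of half-maximal effect; 0% = vehicle wells and -100% = peptide control; nearly all actives have a fitted effect of over 45% in size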
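AMA1 (3D7) with his tag at 25 nM final met compounds first, then biotinylated RON2 peptide at 25 nM; detection used donor plus acceptor beads, 10 µg/mL apiece, read by AlphaScreen after 30 min at room temperature.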
Pf growth 96h: P. falciparum growth inhibition at 96 hours; actives 6.9% (n = 320,000); P. falciparum luciferase reporter growth, 96 h; Potency, µM (titrated, usually from 28.7 µM), for the others: at the top dose activity change, negative = inhibition, usual class: inhibitors; AID 504834; note: potency is the fitted concentration of half-maximal effect; % is set by controls: 0 for no effect and ±100 for the full control effect
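Two parasite generations (96 h, 37 C, 5% CO2) of compound exposure in infected erythrocytes (0.05% parasitemia, 2% hematocrit). Luciferase-reporter P. falciparum; decreased luminescence indicates inhibited growth, aimed at apicoplast-acting delayed death.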
Shiga inhibitor: blocks Shiga toxin action in Vero cells; Vero cells, Shiga toxin protein synthesis inhibition reporter; inhibition, % at 38.7 µM; actives 9.2% (n = 290,000); in the data active = inhibition mostly above about 28%, no sharp cut-off; inactive = mostly below about 43%; note: 0% is about no effect
Starred values were filed as active, the others as inactive; i = inactive; u = inconclusive; x = no result shown; [ ] = dose if it differs, or a comment. This is a sample that favours compounds with a hit; in the whole collection about 19% have one here. Unless noted, calls come from the whole dose curve; as a rule, active = well fitted curve in the direction sought with a large enough effect; inconclusive = small, poorly fitted or top-dose-only effect, or another doubt; inactive = no such curve, though single readings can be large; an effect the other way counts as inactive or inconclusive.

SMILES	CHX counter	Pf growth 48h	SARS PLpro yeast	AMA1 RON2 block	Pf growth 96h	Shiga inhibitor
COC(=O)c1cccnc1Oc1ccccc1	-0.7	u	-0.5%	-5.9%	0.657µM*	8.5
C=CCOC(=O)c1[nH]c2c(c1C)C(=O)CC(c1ccco1)C2 (stereo not drawn)	-1.5	5.22µM*	-9.7%	-12.6%	-86.2%	-3.2
COc1ccccc1CNC(=O)COC(=O)c1nccnc1N	-1.4	21.5%	8.2%	18.4%	11.2%	-11.7
CCOC(=O)C1=C(C(F)(F)F)Nc2ncnn2C1c1ccc(OC)c(OC)c1OC (stereo not drawn)	-3.3	-19.4%	19.6%	9.2%	95.2%	-10.1
Cc1cc(OCC(=O)NNC(=O)c2ccncc2)ccc1C(C)C	x	u	x	68.3%	9.8%	x
CC12CCC(C(=O)N(CCCN3CCN(Cc4ccccc4)CC3)C1=O)C2(C)C (stereo not drawn)	-0.4	2.3%	-0.6%	-5.2%	19.5%	-6.2
COC(=O)c1[nH]c2c(c1C)C(=O)CC(c1ccc(OC)cc1)C2 (stereo not drawn)	-1.5	x	0.1%	2.3%	5.3%	2.0
CC(C)c1onc(C(=O)Nc2sc3c(c2C#N)CCC3)c1[N+](=O)[O-]	9.6	-3.6%	-3.3%	-14.8%	u	41.2
O=C(c1cc(COc2c(F)cccc2F)on1)N1C[C@H]2CC[C@H]1C2	76.2*	78.2%	3.6%	0.0%	u	102.6*
CCN(CC)S(=O)(=O)c1cccc(C(=O)N/N=C/c2ccccn2)c1	33.0*	u	-0.6%	106.4%	-3.6%	8.3
OC[C@H]1O[C@@H](c2nc(-c3ccccc3Br)no2)[C@H](O)[C@@H](O)[C@H]1O	x	x	x	16.1%	x	x
CC(=O)/C(=C/N(C)C)Sc1ccc(C)cc1	7.1	x	9.9%	33.4%	14.7%	-13.8
Cc1cc(C)cc(NC(=S)Nc2ccc(Cl)c(Cl)c2)c1	-2.2	13.1µM*	-3.6%	54.8%	13.2%	-11.8
O=c1cc(CSc2ccccc2)[nH]c(=S)[nH]1	-3.3	-8.9%	5.3%	107.3%	-4.9%	-6.1
C/C=C/COC(=O)c1[nH]c2c(c1C)C(=O)CC(c1ccco1)C2 (stereo not drawn)	-4.8	1.47µM*	-19.6%	0.0%	-33.9%	-11.1
Cc1ccccc1NC(=O)CCCCCN1C(=O)[C@@H]2Cc3ccccc3CN2C1=O	12.0	-10.9%	-1.2%	-2.3%	u	-15.5
O=C(NC1CCCC1)C(c1cccnc1)N(CCc1ccccc1)C(=O)c1ccco1 (stereo not drawn)	-1.4	5.22µM*	0.7%	-2.6%	43.2%	1.5
CN(C(=O)c1ccc2c(c1)SC1=NS(=O)(=O)CCN12)C(c1ccccc1)c1ccccc1	10.9	11.7µM*	5.0%	-15.2%	11.7µM*	-15.4
CCOc1cc(-c2cc(-c3ccc(N)cc3)nc(N)c2C#N)ccc1O	-6.3	11.7µM*	-9.5%	35.1%	85.7%	-4.8
Fc1ccc(-n2c(-c3ccc4ccccc4n3)n[nH]c2=S)cc1	-2.9	5.7%	-0.1%	105.9%	0.0%	10.9
Cn1cc([N+](=O)[O-])c(C(=O)Nc2ccc(C(=O)N3CCCCC3)cc2)n1	11.2	9.2%	-1.6%	16.1%	-10.1%	29.2*
O=C(N/N=C/c1ccccc1[N+](=O)[O-])c1ccc(COc2ccccc2-c2ccccc2)cc1	7.9	u	25.7%	4.5%	u	44.3
O=C(CCN(NC(=O)c1ccccc1)C1=NS(=O)(=O)c2ccccc21)NC1CCCCC1	-2.3	36.8%	-9.1%	14.2%	u	5.2
O=C(Nc1ccc([N+](=O)[O-])cc1)c1ccccc1F	39.0*	272.1%	-2.6%	8.6%	u	116.9*
C/C(=N\NC(=O)c1cc(-c2ccncc2)nc2ccccc12)c1ccc(N2CCOCC2)cc1	-7.0	-11.7%	0.1%	65.7%	u	-13.5
SMILES	CHX counter	Pf growth 48h	SARS PLpro yeast	AMA1 RON2 block	Pf growth 96h	Shiga inhibitor
C/C(=N\Nc1nc(N2CCCCCC2)nc(N2CCCCCC2)n1)c1ccccc1	-2.8	u	-6.0%	42.8%	-10.1%	12.9
CCN1C(=O)[C@H]2[C@@H](c3ccc(-c4ccc(OC)cc4)cc3)N3CCC[C@@]3(C(=O)OC)[C@H]2C1=O	x	13.1µM*	0.1%	-11.6%	u	x
COc1ccc(NC(=O)N2CCC(c3nc(-c4cccs4)no3)CC2)cc1	19.1*	10.9%	-18.7%	-8.2%	0.522µM*	11.4
Cn1cc(S(=O)(=O)N2CCCC2)cc1C(=O)NCCc1ccccc1	11.5*	-12.7%	0.4%	8.3%	2.62µM*	17.5
O=C(CN1C(=O)CCS(=O)(=O)c2ccccc21)NCc1ccccc1	3.3	2.1%	6.6%	14.3%	2.62µM*	8.4
O=C1CS/C(=N/N=C/c2ccc(OS(=O)(=O)c3ccccc3)cc2)N1	2.4	-5.9%	-0.1%	3.5%	-6.8%	-8.4
N#Cc1cnn2cc(-c3ncc(C(F)(F)F)cc3Cl)cnc12	28.7*	u	-0.8%	5.0%	u	24.4
COc1ccc(C(=O)c2oc3ccc(OC)cc3c2N)cc1	29.4*	144.6%	-23.6%	41.8%	u	69.8*
COC(=O)c1ccc(NC(=O)CCS(=O)(=O)c2ccc3c(c2)NC(=O)C(C)S3)cc1 (stereo not drawn)	-7.5	-14.5%	4.1%	-10.4%	-22.3%	-4.5
CCCOC(=O)c1ccc(NC(=O)c2cn(CC)c3nc(C)ccc3c2=O)cc1	-3.5	u	5.7%	x	6.2%	-18.4
Cc1ccc(NC(=O)CCl)c(C)c1	2.7	1.85µM*	19.2%	3.5%	10.4µM*	2.3
COC(=O)c1c(-c2cccnc2)csc1NC(=O)c1ccc2c(c1)OCO2	37.2*	132.4%	0.6%	-9.8%	u	69.9*
O=C(Nc1cccc(S(=O)(=O)N2CCCCC2)c1)c1ccccn1	26.9*	2.1%	-4.2%	-9.8%	-26.7%	25.7
CCOC(=O)c1cccc(NC(=O)CCc2ccccc2)c1	16.0*	26.4%	-2.1%	3.2%	7.1%[5.75 µM]	55.1
Cc1c(C(=O)N2CCCCC2)c(S(=O)(=O)Nc2ccc(F)cc2F)c(C)n1C	10.4	28.6%	-1.1%	4.3%	u	1.8
CCCCCCOc1ccc(CN2CCN(CCO)CC2)cc1	37.7*	102.0%	-13.0%	-14.1%	x	61.0*
O=S1(=O)N[C@@H](Cc2ccccc2)COc2cccc(N3CCN(Cc4ccccc4F)CC3)c21	x	x	x	-13.2%	x	x
CSc1nc(-c2ccco2)nn1S(C)(=O)=O	-1.1	0.5%	5.6%	u	x	-9.3
CC(=O)c1cccc(NC(=O)COc2ccccc2)c1	18.2*	61.6%	-10.5%	9.5%	-1.8%	66.6
O=C(COc1ccc(Cl)cc1)NNC(=O)c1ccccn1	1.3	5.22µM*	0.6%	83.7%	u	-5.4
Cc1nc2ccc(S(=O)(=O)NCC(=O)N(C)Cc3ccccc3)cc2s1	19.6	u	-0.8%	0.0%	15.9%	10.2

Screening data as filed in PubChem.
